Test results taken from the supplement of paper PMC10849652.
Targets with a hit are over-represented here; the source holds about 8,800 in all. About 0.5% of all pairs of compound and target were hits.

What was measured:
Test in all cases: log2 fold change, soluble protein after heating vs DMSO (PISA); higher = thermal stabilisation; K562 lysate, 10 uM; active = over 0.2 and 3.5 SD of the protein, either way, in both replicates (recomputed)
[1] = compound: CCCS(=O)(=O)Nc1ccc(F)c(C(=O)c2c[nH]c3ncc(-c4ccc(Cl)cc4)cc23)c1F [vemurafenib]
How it was run: (§1)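 Quantification was by TMTpro 16plex LC-MS/MS with equalised channel sums, applied to the supernatant after 21,000xg for 90 min. Samples were crude K562 extract at 1 mg/mL protein in PBS pH 7.4 with 1 mM MgCl2, treated with 10 μM compound for 30 min, heated for 3 min across 48°C-58°C, pooled and brought to 0.5% NP-40 at 4°C. Values are log-two fold changes in thermal stability relative to solvent controls, from duplicates.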

[2] = compound: CCCS(=O)(=O)Nc1ccc(F)c(C(=O)c2c[nH]c3ncc(Cl)cc23)c1F
How it was run: as §1

[3] = compound: CCN(CCCOc1ccc2c(Nc3cc(CC(=O)Nc4cccc(F)c4)[nH]n3)ncnc2c1)CCOP(=O)(O)O [barasertib]
How it was run: as §1

[4] = compound: CC[C@@H]1C(=O)N(C)c2cnc(Nc3ccc(C(=O)NC4CCN(C)CC4)cc3OC)nc2N1C1CCCC1
How it was run: as §1

[5] = compound: CC[C@@H]1C(=O)N(C)c2cnc(Nc3ccc(C(=O)N[C@H]4CC[C@H](N5CCN(CC6CC6)CC5)CC4)cc3OC)nc2N1C(C)C [volasertib]
How it was run: as §1

[6] = compound: CCn1c(C(=O)N(C2CC2)C2CC2)cc2c3c(ncn3C)c(Nc3cc(C)n(C)n3)nc21
How it was run: as §1

[7] = compound: CCn1cc(-c2ccnc3[nH]c(-c4cccc(CN(C)C)c4)cc23)c(-c2ccc(NC(=O)N(C)C)cc2)n1
How it was run: as §1

[8] = compound: CN1CCC(CNc2ccc3ncc(-c4cccc(OC(F)(F)F)c4)n3n2)CC1
How it was run: as §1

[9] = compound: CN1CCN(CCOc2cc(OC3CCOCC3)c3c(Nc4c(Cl)ccc5c4OCO5)ncnc3c2)CC1 [saracatinib]
How it was run: as §1

[10] = compound: CN1CCN(c2nc(C3=C(c4c[nH]c5ccccc45)C(=O)NC3=O)c3ccccc3n2)CC1 [sotrastaurin]
How it was run: as §1

Measured: log2 fold change

HDGFL2 isoform 2 (UniProt Q7Z4V5)
Sequence of UniProt Q7Z4V5 (Q7Z4V5 whole entry, looked up): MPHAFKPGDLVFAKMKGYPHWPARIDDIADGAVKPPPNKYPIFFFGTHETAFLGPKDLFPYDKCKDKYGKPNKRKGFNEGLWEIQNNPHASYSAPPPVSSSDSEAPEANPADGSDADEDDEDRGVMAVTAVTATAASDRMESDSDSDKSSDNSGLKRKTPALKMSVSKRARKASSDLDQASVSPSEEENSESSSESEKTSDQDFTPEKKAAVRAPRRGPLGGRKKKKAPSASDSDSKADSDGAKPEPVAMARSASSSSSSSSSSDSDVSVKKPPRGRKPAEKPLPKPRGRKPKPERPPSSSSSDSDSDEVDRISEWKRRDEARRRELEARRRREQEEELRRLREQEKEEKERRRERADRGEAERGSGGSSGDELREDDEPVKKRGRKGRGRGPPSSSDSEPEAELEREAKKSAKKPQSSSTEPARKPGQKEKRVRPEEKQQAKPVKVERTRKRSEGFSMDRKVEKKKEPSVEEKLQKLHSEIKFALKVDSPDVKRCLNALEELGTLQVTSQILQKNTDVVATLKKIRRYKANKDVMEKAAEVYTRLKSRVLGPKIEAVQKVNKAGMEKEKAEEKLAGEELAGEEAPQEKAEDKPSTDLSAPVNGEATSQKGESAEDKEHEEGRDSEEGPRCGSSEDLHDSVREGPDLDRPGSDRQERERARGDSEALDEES
inactive: [1] 0.016 | [2] -0.003 | [3] -0.01 | [4] 0.064 | [5] 0.052 | [6] -0.066 | [8] 0.196 | [9] -0.015 | [10] 0.038
active: [7] -0.417

GYPA (UniProt P02724)
Sequence of UniProt P02724 (P02724 whole entry, looked up): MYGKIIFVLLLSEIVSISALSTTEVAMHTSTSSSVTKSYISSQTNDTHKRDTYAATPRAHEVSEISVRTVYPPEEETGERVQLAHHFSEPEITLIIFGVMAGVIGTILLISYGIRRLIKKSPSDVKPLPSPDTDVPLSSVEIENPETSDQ
inactive: [1] -0.011 | [2] -0.008 | [3] 0.254 | [4] 0.188 | [5] 0.009 | [6] -0.081 | [8] -0.259 | [9] 0.01 | [10] 0.011
active: [7] 0.587

HAUS6 (UniProt Q7Z4H7)
inactive: [1] 0.004 | [2] 0.092 | [3] 0.025 | [4] 0.012 | [5] -0.068 | [6] 0.015 | [7] -0.063 | [8] 0.014 | [9] 0.01 | [10] 0.022

HK2 (UniProt P52789)
Sequence of UniProt P52789 (P52789 whole entry, looked up): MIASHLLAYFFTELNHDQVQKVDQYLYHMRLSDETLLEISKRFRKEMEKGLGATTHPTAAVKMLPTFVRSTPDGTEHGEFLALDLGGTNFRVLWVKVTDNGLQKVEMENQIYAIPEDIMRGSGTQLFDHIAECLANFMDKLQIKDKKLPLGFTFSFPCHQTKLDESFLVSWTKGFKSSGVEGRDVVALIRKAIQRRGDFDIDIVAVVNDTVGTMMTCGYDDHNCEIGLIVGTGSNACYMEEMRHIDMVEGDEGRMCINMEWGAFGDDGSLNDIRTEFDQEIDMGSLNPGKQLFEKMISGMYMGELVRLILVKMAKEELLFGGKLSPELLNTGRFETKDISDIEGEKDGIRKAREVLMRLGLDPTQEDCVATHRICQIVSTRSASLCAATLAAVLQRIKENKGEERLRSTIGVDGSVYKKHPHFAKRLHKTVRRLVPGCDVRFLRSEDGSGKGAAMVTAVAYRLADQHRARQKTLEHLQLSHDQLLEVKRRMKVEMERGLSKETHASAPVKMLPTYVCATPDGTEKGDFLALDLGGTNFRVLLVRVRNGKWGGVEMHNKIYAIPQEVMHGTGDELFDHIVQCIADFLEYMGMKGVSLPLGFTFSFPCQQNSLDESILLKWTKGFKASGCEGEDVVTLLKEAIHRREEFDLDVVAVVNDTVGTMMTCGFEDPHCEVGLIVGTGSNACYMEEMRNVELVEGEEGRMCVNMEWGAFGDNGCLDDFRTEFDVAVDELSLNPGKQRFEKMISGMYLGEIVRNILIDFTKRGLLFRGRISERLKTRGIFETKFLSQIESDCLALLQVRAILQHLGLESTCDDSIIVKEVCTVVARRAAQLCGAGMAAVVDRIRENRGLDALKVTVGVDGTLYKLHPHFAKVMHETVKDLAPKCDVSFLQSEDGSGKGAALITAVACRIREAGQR
inactive: [1] 0.046 | [2] 0.006 | [3] 0.009 | [4] -0.044 | [5] -0.049 | [6] 0.023 | [7] -0.015 | [8] -0.075 | [9] -0.009 | [10] 0.001

HAUS2 (UniProt Q9NVX0)
Sequence of UniProt Q9NVX0 (Q9NVX0 whole entry, looked up): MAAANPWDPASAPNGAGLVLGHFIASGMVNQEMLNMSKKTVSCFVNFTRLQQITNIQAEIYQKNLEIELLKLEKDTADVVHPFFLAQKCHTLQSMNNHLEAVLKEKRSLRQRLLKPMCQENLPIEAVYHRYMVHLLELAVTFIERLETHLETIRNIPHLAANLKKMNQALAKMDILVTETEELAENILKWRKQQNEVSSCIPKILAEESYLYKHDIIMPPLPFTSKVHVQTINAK
inactive: [1] -0.076 | [2] -0.005 | [3] 0.097 | [4] 0.018 | [5] 0.038 | [6] 0.036 | [7] 0.141 | [8] -0.089 | [9] 0.048 | [10] -0.007

HMGN5 (UniProt P82970)
Sequence of UniProt P82970 (P82970 whole entry, looked up): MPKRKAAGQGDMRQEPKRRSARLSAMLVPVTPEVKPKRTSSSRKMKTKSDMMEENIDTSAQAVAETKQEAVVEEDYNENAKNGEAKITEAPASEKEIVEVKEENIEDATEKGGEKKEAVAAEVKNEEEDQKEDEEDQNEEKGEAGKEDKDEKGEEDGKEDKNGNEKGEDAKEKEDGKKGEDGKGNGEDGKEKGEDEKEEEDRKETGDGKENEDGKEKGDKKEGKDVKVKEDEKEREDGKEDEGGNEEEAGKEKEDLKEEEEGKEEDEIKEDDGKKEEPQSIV
inactive: [1] -0.007 | [2] -0.011 | [3] -0.044 | [4] 0.016 | [5] 0.013 | [6] -0.044 | [8] -0.164 | [9] -0.027 | [10] -0.029
active: [7] 0.3

INTS14 (UniProt Q96SY0)
Sequence of UniProt Q96SY0 (Q96SY0 whole entry, looked up): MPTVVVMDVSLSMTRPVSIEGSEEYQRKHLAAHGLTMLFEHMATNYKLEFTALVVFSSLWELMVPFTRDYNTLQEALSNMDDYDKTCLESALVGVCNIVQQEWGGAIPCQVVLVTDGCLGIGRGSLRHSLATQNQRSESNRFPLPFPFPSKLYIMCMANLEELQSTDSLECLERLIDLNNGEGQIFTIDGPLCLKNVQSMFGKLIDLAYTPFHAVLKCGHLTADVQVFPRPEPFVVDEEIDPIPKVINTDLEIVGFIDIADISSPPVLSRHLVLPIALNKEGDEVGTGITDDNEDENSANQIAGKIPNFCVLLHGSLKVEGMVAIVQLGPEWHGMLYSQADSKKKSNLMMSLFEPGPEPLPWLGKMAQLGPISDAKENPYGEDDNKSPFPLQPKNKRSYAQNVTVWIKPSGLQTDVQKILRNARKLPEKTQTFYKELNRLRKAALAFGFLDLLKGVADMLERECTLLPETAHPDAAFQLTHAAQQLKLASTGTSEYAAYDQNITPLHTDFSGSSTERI
inactive: [1] -0.046 | [2] 0.034 | [3] -0.021 | [4] 0.019 | [5] -0.013 | [6] -0.017 | [7] -0.071 | [8] 0.008 | [9] -0.019 | [10] 0.001

ISOC2 (UniProt Q96AB3)
Sequence of UniProt Q96AB3 (Q96AB3 whole entry, looked up): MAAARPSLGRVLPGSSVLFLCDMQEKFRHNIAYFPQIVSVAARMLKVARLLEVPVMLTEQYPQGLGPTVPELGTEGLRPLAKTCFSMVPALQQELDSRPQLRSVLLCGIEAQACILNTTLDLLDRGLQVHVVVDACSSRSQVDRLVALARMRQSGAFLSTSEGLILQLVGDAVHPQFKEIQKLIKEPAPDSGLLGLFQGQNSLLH
inactive: [1] 0.048 | [2] 0.033 | [3] -0.12 | [4] 0.096 | [5] 0.013 | [6] -0.043 | [7] 0.02 | [8] -0.08 | [9] -0.047 | [10] 0.002

INF2 (UniProt Q27J81)
inactive: [1] 0 | [2] -0.059 | [3] 0.104 | [4] -0.07 | [5] -0.052 | [6] -0.01 | [7] -0.064 | [8] -0.045 | [9] 0.036 | [10] 0.019

HAUS3 (UniProt Q68CZ6)
Sequence of UniProt Q68CZ6 (Q68CZ6 whole entry, looked up): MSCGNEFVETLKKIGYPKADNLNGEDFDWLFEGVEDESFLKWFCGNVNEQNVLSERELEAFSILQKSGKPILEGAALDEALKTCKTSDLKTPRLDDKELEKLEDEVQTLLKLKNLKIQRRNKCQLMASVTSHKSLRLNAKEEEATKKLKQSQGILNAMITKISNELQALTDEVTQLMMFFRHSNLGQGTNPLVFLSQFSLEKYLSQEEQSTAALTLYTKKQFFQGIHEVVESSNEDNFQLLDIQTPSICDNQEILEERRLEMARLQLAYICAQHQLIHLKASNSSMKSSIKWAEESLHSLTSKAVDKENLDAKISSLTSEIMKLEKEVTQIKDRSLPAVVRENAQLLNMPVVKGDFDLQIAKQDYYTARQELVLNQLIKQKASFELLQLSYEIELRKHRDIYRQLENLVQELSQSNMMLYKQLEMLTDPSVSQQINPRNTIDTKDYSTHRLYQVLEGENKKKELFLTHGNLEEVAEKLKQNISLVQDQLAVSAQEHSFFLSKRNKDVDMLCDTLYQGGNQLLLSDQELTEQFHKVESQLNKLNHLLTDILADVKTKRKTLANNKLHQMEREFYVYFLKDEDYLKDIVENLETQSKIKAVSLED
inactive: [1] 0.012 | [2] 0.024 | [3] 0.006 | [4] -0.029 | [5] -0.048 | [6] 0.002 | [7] -0.035 | [8] -0.065 | [9] -0.016 | [10] 0.01

INPP4A (UniProt Q96PE3)
active: [3] 0.382
inactive: [1] -0.03 | [2] 0.011 | [4] -0.017 | [5] -0.034 | [6] 0.031 | [7] 0.021 | [8] 0.015 | [9] -0.025 | [10] -0.008

HECTD4 (UniProt J3KPF0)
inactive: [1] 0.04 | [2] 0.035 | [3] 0.014 | [4] 0.009 | [5] -0.09 | [6] 0.037 | [7] 0.007 | [8] 0.043 | [9] 0.006 | [10] -0.024

GTF2I (UniProt P78347)
Sequence of UniProt P78347 (P78347 whole entry, looked up): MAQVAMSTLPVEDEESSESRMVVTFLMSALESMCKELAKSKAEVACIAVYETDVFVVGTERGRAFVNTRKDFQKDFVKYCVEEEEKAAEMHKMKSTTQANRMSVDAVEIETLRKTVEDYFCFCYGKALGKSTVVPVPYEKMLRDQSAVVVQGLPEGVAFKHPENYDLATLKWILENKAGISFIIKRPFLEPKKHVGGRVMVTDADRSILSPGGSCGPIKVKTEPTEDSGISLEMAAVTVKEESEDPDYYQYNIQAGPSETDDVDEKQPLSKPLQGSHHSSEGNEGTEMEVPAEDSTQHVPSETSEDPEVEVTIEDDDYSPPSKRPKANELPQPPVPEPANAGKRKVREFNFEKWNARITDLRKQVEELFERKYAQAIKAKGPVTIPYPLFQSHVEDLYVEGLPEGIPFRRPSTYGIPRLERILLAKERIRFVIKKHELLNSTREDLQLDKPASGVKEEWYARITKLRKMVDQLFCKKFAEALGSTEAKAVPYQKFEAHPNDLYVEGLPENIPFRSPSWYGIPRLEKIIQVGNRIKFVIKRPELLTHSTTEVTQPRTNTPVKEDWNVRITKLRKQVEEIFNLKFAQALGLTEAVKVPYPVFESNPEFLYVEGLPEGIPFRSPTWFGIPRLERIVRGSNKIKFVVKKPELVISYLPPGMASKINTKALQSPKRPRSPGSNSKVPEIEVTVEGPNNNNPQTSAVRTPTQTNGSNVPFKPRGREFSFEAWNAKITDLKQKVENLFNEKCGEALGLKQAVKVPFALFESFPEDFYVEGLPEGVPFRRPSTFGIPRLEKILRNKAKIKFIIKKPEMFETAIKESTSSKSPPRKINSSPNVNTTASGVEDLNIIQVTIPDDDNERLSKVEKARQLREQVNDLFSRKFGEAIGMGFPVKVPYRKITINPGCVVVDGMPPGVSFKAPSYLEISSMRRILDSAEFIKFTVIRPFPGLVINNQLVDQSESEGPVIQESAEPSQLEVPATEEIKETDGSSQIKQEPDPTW
inactive: [1] -0.004 | [2] 0.031 | [3] 0.034 | [4] -0.055 | [5] -0.036 | [6] 0.005 | [7] -0.054 | [8] -0.033 | [9] 0.014 | [10] 0.01

HMGN4 (UniProt O00479)
inactive: [1] -0.015 | [2] 0.016 | [3] -0.003 | [4] 0.453 | [5] 0.003 | [6] 0.022 | [8] -0.595 | [9] -0.173 | [10] -0.099
active: [7] 1.29
